Experimental findings from PubChem BioAssay AID1851 (National Center for Advancing Translational Sciences (NCATS), 2009) are described below.

Hit rate of the full screen: of about 16,000 compounds, about 5,100 (32%) were called active. Not shown: some 25% with an inconclusive outcome. The list shows a part of the results. Values without a mark were called inactive. Calls follow the shape of the dose curve; as a rule, active = well fitted curve in the direction sought with a large enough effect; inconclusive = small, poorly fitted or top-dose-only effect, or effect the other way; inactive = no such curve, though single readings can be large or run the other way.
% is scaled to controls: 0 for no effect and ±100 for the full control effect.

The target in this experiment is Cytochrome P450 3A4 (Homo sapiens) (UniProt P08684). The experiment is described as follows: Cytochrome panel assay with activity outcomes. As to conditions: recombinant CYP, pro-luciferin dealkylation, luminescence, p450-cyp3a4; series mostly up to 57.1 µM.
Sequence of Cytochrome P450 3A4 (Homo sapiens) (P08684 whole entry, looked up): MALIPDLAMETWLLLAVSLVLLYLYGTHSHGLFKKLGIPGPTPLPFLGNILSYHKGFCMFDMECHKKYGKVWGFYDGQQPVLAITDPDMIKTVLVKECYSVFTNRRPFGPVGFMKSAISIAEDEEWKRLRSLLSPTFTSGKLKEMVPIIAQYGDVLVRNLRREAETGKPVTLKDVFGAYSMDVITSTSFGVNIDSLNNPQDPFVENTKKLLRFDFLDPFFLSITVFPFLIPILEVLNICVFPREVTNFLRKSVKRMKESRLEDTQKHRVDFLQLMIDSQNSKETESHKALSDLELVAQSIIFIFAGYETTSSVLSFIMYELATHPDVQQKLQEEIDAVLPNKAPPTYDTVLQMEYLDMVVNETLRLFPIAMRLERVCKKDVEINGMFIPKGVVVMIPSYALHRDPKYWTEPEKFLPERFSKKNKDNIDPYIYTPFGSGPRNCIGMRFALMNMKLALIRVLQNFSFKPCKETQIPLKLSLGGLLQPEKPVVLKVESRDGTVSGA
One may read the AC50 as the concentration giving half of the maximal activity seen. Turning to `COc1ccc(-c2cc(C(F)(F)F)n3nc(C(=O)N4CCCCC4)cc3n2)cc1`, the AC50 was 14.1 µM (active).
On to `COC(=O)C(NC(=O)c1ccc(F)cc1)(Nc1ncc(S(=O)(=O)c2ccc([N+](=O)[O-])cc2)s1)C(F)(F)F` (configuration not stated), for which the AC50 was 5.01 µM (active).
For `CCOC(=O)c1cc(C(=O)OCC)cc(-n2cc(O)c(C(=O)OCC)n2)c1`, the AC50 entry is “inactive”.
Same read-out and setting: the value for `CC1(C)CC(=O)C2=C(C1)N(Cc1cccnc1)C(=O)C2(NC(=O)c1cccnc1)C(F)(F)F` (configuration not stated) was 12.6 µM (active); that for `O=C(/C=C/c1cccc([N+](=O)[O-])c1)NCCN1CCOCC1` was “inactive”; that for `CN(C)C(=O)c1ccc(-c2nccc(NCc3cccnc3)n2)cc1` was 15.8 µM (active).
As to `Cc1cccc(CNc2ncncc2-c2cccc(NS(C)(=O)=O)c2)c1`, the AC50 is 0.158 µM (active).
As for `CN(C)Cc1ccccc1-c1nc(N(C)C)c2ccccc2n1`, the AC50 result was “inactive”.
With `COC(=O)c1sccc1NC(=O)c1cc(-c2ccc(C)cc2)nc2ccccc12`, the AC50 result was “inactive”.
On the same count and under the same terms, the value for `CN(Cc1ccccc1)C(=O)CC(c1ccccc1)c1cc(Cl)ccc1O` (configuration not stated) was 14.1 µM (active).
Turning to `CCOc1ccc(/C=N/Nc2nc(N3CCCC3)nc(N3CCCC3)n2)cc1OC`, the AC50 was 12.6 µM (active).
As for `CN(C)CCCN1c2ccc(O)cc2Sc2ccc(Cl)cc21`, the activity, negative = inhibition is -18.1% [at 11.4 µM].
As to `CSc1nnc2c(n1)OC(C)N(C(=O)c1ccccc1)c1ccccc1-2` (configuration not stated), the AC50 entry was “inactive”.
On to `COc1ccccc1CN1CCCC2(CCN(C(=O)c3ccncc3)CC2)C1`, for which the AC50 is 6.31 µM (active).
On to `COc1ccc2[nH]cc(CCNc3nc(-c4cccnc4)nc4ccccc34)c2c1`, for which the half-maximal activity concentration (AC50) is 1.58 µM (active).
Consider `CCCCCC(=O)O[C@H](CC(=O)O)C[N+](C)(C)C`, for which the AC50 result is “inactive”.
Still for that read-out and setting: next, `CC(C)N=c1cc2n(-c3ccc(Cl)cc3)c3ccccc3nc-2cc1Nc1ccc(Cl)cc1`: “inactive”.
For the compound `CS(=O)(=O)Nc1cccc(-c2nc(NCc3ccccc3)c3ccccc3n2)c1`, the AC50 is 3.16 µM (active).
As for `O=c1c2c(-c3cccs3)csc2ncn1-c1ccc(Br)cc1`, the activity, negative = inhibition was -3.71% [at 2.29 µM].
For `Nc1ccc(S(=O)(=O)Nc2ccc(Cl)nn2)cc1`, the AC50 result was “inactive”.
As for `COc1ccccc1CN1CCCC2(CCN(C(=O)c3cnccn3)CC2)C1`, the AC50 is 15.8 µM (active).
In the case of `CCSC[C@@H](N)C(=O)O`, the activity, negative = inhibition is -3.53% [at 11.4 µM].
Consider `Cc1cc(N2CCOCC2)nc(SCc2ccc(Cl)cc2Cl)n1`, for which the AC50 was 2.24 µM (active).
Still for that read-out and setting: the value for `O=C(NC1CCCCC1)C(c1cccs1)N(C(=O)C(F)(F)F)c1ccccc1` (configuration not stated) was 7.08 µM (active).
Still for that read-out and setting: the value for `O=C(O)CN(CCN(CC(=O)O)CC(=O)O)CCN(CC(=O)O)CC(=O)O` was “inactive”; that for `Cc1ccc(Nc2ncccc2C(=O)NCc2cccs2)c(C)c1` was 12.6 µM (active).
Regarding `Cc1noc(C)c1C(=O)N1CCC2(CCN(Cc3cc(C(F)(F)F)cc(C(F)(F)F)c3)CC2)CC1`, the AC50 result was “inactive”.
